Test results as given in PubChem BioAssay AID463 (The Scripps Research Institute Molecular Screening Center, 2006).
Among all 56,000 compounds or so, about 710 (1.3%) were called active.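 The calls were made as follows: active = inhibition above the mean inhibition of all tested compounds plus 3 SD (cut at about 28% in these data); inactive = the rest.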 The entries come from a sample that favours actives as a whole.

Test: cytotoxicity toward Jurkat T cells, primary screen, cytotoxicity control, cell-based, Jurkat E6.1, 60K MLSMR library (AID 463)
Settings: Jurkat E6.1 viability, ATP luminescence, 48 h; at 4 µM; active compounds read high

SMILES | inhibition
Cc1cc(N(C)C)cc(C)[n+]1[O-] | -7.1% (inactive)
CCN1CCCC1CNc1ncnc2c1[nH]c1ccc(F)cc12 (stereo unspecified) | 3.2% (inactive)
COC(=O)COc1ccc(S(=O)(=O)N2CCOCC2)cc1 | -6.6% (inactive)
COc1cc(N=Cc2c(O)[nH]c3ccccc23)cc(OC)c1OC | 63% (active)
CC1CCN(C(=O)Cn2cc(C(=O)c3ccco3)c3ccccc32)CC1 | 2.8% (inactive)
COC(=O)C1C(=O)c2c([nH]c(C(=O)OCCSC)c2C)CC1C (stereo unspecified) | -3.9% (inactive)
COc1ccc(C(=O)Nc2ccc3c(c2)OCO3)cc1OC | 16.3% (inactive)
CCCCNC(=O)CSc1nccn1Cc1ccccc1 | -7.9% (inactive)
CCOc1cc(N2CCOCC2)c(OCC)cc1NC(=O)COc1cccc2cccnc12 | 37.5% (active)
CCn1nnc(NC(=O)c2cc(Cl)c(OC)c(Cl)c2)n1 | -2% (inactive)
COc1ccc(CCN2C(=O)c3[nH]nc(-c4ccccc4O)c3C2c2ccc(C)cc2)cc1OC (stereo unspecified) | 11.1% (inactive)
Cc1cc(C)nc(NC(=O)Nc2ccccc2C(F)(F)F)n1 | 45.2% (active)
CCC(C)Sc1nnc(-c2c[nH]c3ccccc23)n1CCOC (stereo unspecified) | 6% (inactive)
C=C(C)COc1ccc(-c2n[nH]c(C)c2-c2ccccc2OC)c(O)c1 | 5.8% (inactive)
Cc1ccc(N(CC(O)CN2CCCC2)S(=O)(=O)c2ccccc2)cc1 (stereo unspecified) | 2.6% (inactive)
CCOC(=O)N1CCN(C(=O)C2CC(c3ccc(F)cc3)=NO2)CC1 (stereo unspecified) | -1.7% (inactive)
COC(=O)c1[nH]c2ccccc2c1NS(=O)(=O)c1ccc(OC)cc1OC | -1.9% (inactive)
O=C(Nc1nc(-c2ccc3c(c2)OCO3)cs1)c1ccncc1 | 44% (active)
COc1ccc(N(Cc2cc3cc(OC)ccc3[nH]c2=O)S(C)(=O)=O)cc1 | 8.7% (inactive)
CCOC(=O)Cc1csc(NC(=O)CN(C)S(=O)(=O)c2ccc3c(c2)CCC(=O)N3)n1 | -0.9% (inactive)
Cc1ccc(S(=O)(=O)NC(=O)N2CCCC(C)(C)C2)cc1 | -5.4% (inactive)

SMILES | inhibition
CCOc1cc(-c2noc(CCC(=O)N3CCOCC3)n2)ccc1OC | -6.2% (inactive)
COc1ccc(NC(=O)c2cccc(NC(=O)c3ccco3)c2)c(OC)c1 | -4.5% (inactive)
CC1CCCCN1S(=O)(=O)c1ccc(C(=O)Nc2nnc(-c3cccs3)o2)cc1 (stereo unspecified) | 101% (active)
Cc1ccc2[nH]c(=O)c(COC(=O)c3ccccn3)cc2c1 | -6.3% (inactive)
CCNS(=O)(=O)c1ccc(NC(=O)Nc2cccc(OC)c2)cc1 | -3.7% (inactive)
COc1cc(C2C(C#N)=C(C)NC3=C2C(=O)CC(C)(C)C3)ccc1O (stereo unspecified) | 5% (inactive)
Cc1ccc(C2c3c(oc4ccc(C)cc4c3=O)C(=O)N2CCCN2CCOCC2)cc1 (stereo unspecified) | 3.9% (inactive)
Nc1c(C(=O)NCc2ccccc2)nnn1Cc1cccc(Cl)c1 | 83.8% (active)
COc1ccc(OCC(=O)N2CCOCC2)cc1 | -4.3% (inactive)
Cc1ccc(S(=O)(=O)Nc2ccc3ncccc3c2)cc1 | 69.4% (active)
COc1cc(Cl)c(S(=O)(=O)n2cnc(C)c2)cc1Cl | 2.3% (inactive)
COc1ccccc1N1CCN(Cc2nnnn2CCc2ccccc2)CC1 | -5.1% (inactive)
COC(=O)C(C)n1cnc2c(nnn2-c2cccc(Cl)c2)c1=O (stereo unspecified) | 6% (inactive)
COc1ccccc1N1CCN(C(=O)CN(Cc2ccc(Cl)cc2)S(C)(=O)=O)CC1 | 9.3% (inactive)
CCn1c(=N)c(S(=O)(=O)c2ccc(F)cc2)cc2c(=O)n3ccccc3nc21 | -7% (inactive)
CCOc1cc(NC(=O)c2ccco2)c(OCC)cc1NC(=O)COc1ccccc1 | 0.4% (inactive)
Cc1cc(NC(=O)CSCc2nc(-c3cccc(Cl)c3)oc2C)no1 | 0.8% (inactive)
CCOCCCNC(=O)Cc1cc(=O)[nH]c(=O)[nH]1 | -4.5% (inactive)
CCCCN=C(N)/C(C(=O)OCC)=C(\O)c1ccc(OC)cc1 | -0.7% (inactive)
C=CCNC(=O)CCCOc1cccc(C)c1 | 4.8% (inactive)
CCOc1ccc(-c2nnc3ccc(SC)nn23)cc1 | 0.4% (inactive)

SMILES | inhibition
O=S(=O)(c1cccc(S(=O)(=O)N2CCC(n3nnc4ccccc43)CC2)c1)N1CCCCC1 | 0.6% (inactive)
CNC(=O)CSc1nnnn1-c1ccc(C)cc1C | -4.9% (inactive)
O=C(Nc1nc(-c2ccncc2)cs1)C1COc2ccccc2O1 (stereo unspecified) | 7.3% (inactive)
CCOC(=O)CCc1c(C)c2ccc(OCc3nn[nH]n3)c(C)c2oc1=O | -2.2% (inactive)
C=CCn1c(CSc2nc3ccccc3s2)nnc1SCC(=O)NCc1ccco1 | 0.8% (inactive)
O=C(O)Cc1ccc(NC(=O)C2CCCCC2C(=O)O)cc1 (stereo unspecified) | -4.1% (inactive)
O=C(CC1N=C2c3ccccc3N=C(SCc3ccccc3Cl)N2C1=O)NCc1ccco1 (stereo unspecified) | 8% (inactive)
CC(=O)N1CCN(C(=O)c2cccc(S(=O)(=O)Nc3ccc(C)cc3)c2)CC1 | -0.6% (inactive)
O=C(Nc1cccc(F)c1)c1ccc(S(=O)(=O)N2CCCC2)cc1 | 1.7% (inactive)
O=C(Cn1cnc2c(cnn2-c2ccccc2)c1=O)NCc1ccccc1 | 35.9% (active)
CS(=O)(=O)c1ccc2nc(NC(=O)C3CCCCC3)sc2c1 | 5.6% (inactive)
C=CCn1cnc2scc(-c3ccccc3)c2c1=O | -3% (inactive)
Cc1nc(CNS(=O)(=O)c2ccc(Oc3ccccc3)cc2)cs1 | 35.6% (active)
CCCc1[nH]nc2c1C(C1CC=CCC1)C(C#N)=C(N)O2 (stereo unspecified) | 5.6% (inactive)
CCc1nnc(NC(=O)c2ccc(S(=O)(=O)NC3CCCCC3)cc2)s1 | 27.4% (inactive)
COc1ccccc1-n1c(CNC(=O)c2ccccc2)nnc1SCC(=O)Nc1nnc(C)s1 | -6.1% (inactive)
COc1ccc(OCc2cccc(C(=O)N3CCCC3)c2)cc1 | -5.2% (inactive)
CC(C)OCCCNc1ncnc2c1[nH]c1ccc(F)cc12 | 87.6% (active)
O=C1CCCN1CCCNc1ncnc2c1[nH]c1ccccc12 | 2.2% (inactive)
